Test results reported in PubChem BioAssay (Tox21).
Records with an inconclusive call do not appear. The source made the active and inactive calls. Unless noted, calls come from the whole dose curve.

What was measured:
[1] = Nuclear factor erythroid 2-related factor 2/antioxidant responsive element (Nrf2/ARE) small molecule agonists: qHTS cell viability counter screen in human keratinocytes (AID 1919968; active = well fitted curve in the direction sought with a large enough effect in the repeat runs; an effect the other way counts as inactive or inconclusive; note: nearly all actives have a fitted effect of over 55% in size)
Method in brief: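 HaCaT ARE reporter line, 1,500 cells/well; 5 h settle, 37 C/5% CO2; cpd in DMSO pinned; 23 h exposure; CellTiter-Fluor, 1 h; fluorescence.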

[2] = Nuclear factor erythroid 2-related factor 2/antioxidant responsive element (Nrf2/ARE) small molecule agonists: luciferase reporter gene qHTS assay in human keratinocytes (AID 1919969); note: nearly all actives have a fitted effect of over 35% in size
[3] = target: Gonadotropin-releasing hormone receptor (Homo sapiens) (UniProt P30968); experiment: Human gonadotropin-releasing hormone receptor (GnRHR) small molecule agonists, calcium flux assay in GnRHR-HEK293 cells (AID 1920063); note: nearly all actives have a fitted effect of over 35% in size
Gonadotropin-releasing hormone receptor (Homo sapiens), sequence (P30968 whole entry, looked up): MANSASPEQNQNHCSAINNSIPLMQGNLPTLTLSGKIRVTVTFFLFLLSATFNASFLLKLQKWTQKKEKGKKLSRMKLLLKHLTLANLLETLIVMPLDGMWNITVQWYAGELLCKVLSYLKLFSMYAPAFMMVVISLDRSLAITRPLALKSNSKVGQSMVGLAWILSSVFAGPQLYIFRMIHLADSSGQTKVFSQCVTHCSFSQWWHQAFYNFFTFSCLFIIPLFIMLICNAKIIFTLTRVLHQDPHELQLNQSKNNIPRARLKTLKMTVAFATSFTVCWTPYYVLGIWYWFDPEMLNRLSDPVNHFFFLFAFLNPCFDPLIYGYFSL
Method in brief: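 GnRHR-HEK293, 1500 cells/well, 18 h 37 C/5% CO2; Ca dye 1 h 37 C; cpd pinned (DMSO), agonist mode; kinetic FL 480/540, 3 min, 1 s reads; 15 conc, n=3.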

[4] = target: KiSS-1 receptor (Homo sapiens) (UniProt Q969F8); experiment: Human kisspeptin (KISS1R) small molecule agonists, calcium flux assay in KISS1R-HEK293 cells (AID 1920064; active = well fitted curve in the direction sought with a large enough effect in the repeat runs; an effect the other way counts as inactive or inconclusive)
KiSS-1 receptor (Homo sapiens), sequence (Q969F8 whole entry, looked up): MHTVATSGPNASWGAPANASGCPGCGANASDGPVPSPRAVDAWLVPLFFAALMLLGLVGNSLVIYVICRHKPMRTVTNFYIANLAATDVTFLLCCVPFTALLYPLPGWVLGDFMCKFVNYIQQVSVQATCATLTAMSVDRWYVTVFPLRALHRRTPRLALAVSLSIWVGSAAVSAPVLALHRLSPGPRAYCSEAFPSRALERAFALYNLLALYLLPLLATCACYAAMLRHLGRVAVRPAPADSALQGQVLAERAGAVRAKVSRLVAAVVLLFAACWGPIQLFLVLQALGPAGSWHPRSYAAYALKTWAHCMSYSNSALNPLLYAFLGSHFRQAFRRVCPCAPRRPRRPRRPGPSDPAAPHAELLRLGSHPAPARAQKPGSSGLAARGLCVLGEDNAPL
Method in brief: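 Stable human KISS1R HEK293 line; 18 h plating, 37 C/5% CO2; calcium dye 1 h 37 C; compound pin transfer; kinetic fluorescence Ex/Em 480/540, 3 min.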

[5] = G protein-coupled receptor (GPCR) small molecule agonists, calcium flux assay: HEK293 wild type cell line counter screen (AID 1920065)
Method in brief: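 Kinetic fluorescence at Ex/Em 480/540, recorded every second over 3 min, served as the read-out after compound addition. Each compound was tested at 15 concentrations in triplicate on cells pre-loaded with calcium dye for 1 h.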

[6] = p53 small molecule agonists, cell-based qHTS assay with human liver microsomes (AID 1963577);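 note: p53 response element beta-lactamase reporter cells with liver microsomes plus NADPH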
Method in brief: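 HLM-supplemented p53RE-bla reporter assay: 16 h compound exposure at 37 C, microsomes and NADPH each 0.5 mg/mL final, read by fluorescence intensity.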

[7] = p53 small molecule agonists, cell-based qHTS assay with rat liver microsomes (AID 1963578)
Method in brief: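 Quantitative HTS of the Tox21 10K library: p53RE-bla cells, rat liver microsomes plus NADPH at 0.5 mg/mL final each, 16 h at 37 C, beta-lactamase fluorescence detection.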

[8] = p53 small molecule agonists, cell-based qHTS assay with human liver microsomes: qHTS cell viability counter screen (AID 1963579); note: nearly all actives have a fitted effect of over 45% in size
Method in brief: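 Viability of p53RE-bla cells is measured as CellTiter-Glo luminescence following a 16 h, 37 C incubation with compound, liver microsomes from human donors and NADPH.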

[9] = p53 small molecule agonists, cell-based qHTS assay with rat liver microsomes: qHTS cell viability counter screen (AID 1963580); note: nearly all actives have a fitted effect of over 45% in size
Method in brief: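 HCT-116 p53RE-bla, 4,000 cells/well, 5 h pre-incubation; cpd + rat liver microsomes 0.5 mg/mL + NADPH 0.5 mg/mL (final); 16 h, 37 C; CellTiter-Glo, 30 min RT; luminescence.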

[10] = p53 small molecule agonists, cell-based qHTS assay: qHTS cell viability counter screen (AID 1963581); note: nearly all actives have a fitted effect of over 45% in size
Method in brief: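 HCT-116 p53RE-bla cells, 4,000/well, plated 5 h before compound pin transfer; 16 h at 37 C; bla substrate 2 h RT; then CellTiter-Glo, 30 min RT, luminescence.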

[11] = p53 small molecule agonists, cell-based qHTS assay (AID 1963582; active = well fitted activation curve with a large enough effect in the signal ratio in the repeat runs, not every such curve was filed as active; the % refers to the signal ratio)
Method in brief: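 Reporter line: p53RE-bla. Pre-incubation 5 h, 37 C, 5% CO2; compound (DMSO, pin tool) 16 h, 37 C; B/G FRET substrate 2 h RT; fluorescence intensity read.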

[12] = target: 5-hydroxytryptamine receptor 2A (Homo sapiens) (UniProt P28223); experiment: 5-hydroxytryptamine receptor 2A (HTR2A) small molecule antagonists, cell-based qHTS assay (AID 1963586); note: nearly all actives have a fitted effect of over 45% in size
5-hydroxytryptamine receptor 2A (Homo sapiens), sequence (P28223 whole entry, looked up): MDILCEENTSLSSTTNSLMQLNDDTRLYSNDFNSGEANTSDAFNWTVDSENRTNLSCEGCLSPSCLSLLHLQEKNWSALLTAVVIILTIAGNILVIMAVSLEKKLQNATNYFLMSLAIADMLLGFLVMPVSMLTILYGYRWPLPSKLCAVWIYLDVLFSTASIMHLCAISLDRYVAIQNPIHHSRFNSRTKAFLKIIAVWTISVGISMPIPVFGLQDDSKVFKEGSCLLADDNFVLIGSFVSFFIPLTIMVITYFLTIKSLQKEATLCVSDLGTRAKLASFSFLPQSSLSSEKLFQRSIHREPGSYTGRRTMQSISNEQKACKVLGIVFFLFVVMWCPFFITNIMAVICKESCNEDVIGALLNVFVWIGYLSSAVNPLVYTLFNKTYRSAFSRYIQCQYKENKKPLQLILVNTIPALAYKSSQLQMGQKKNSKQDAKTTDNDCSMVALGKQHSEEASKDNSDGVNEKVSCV
Method in brief: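 Antagonist-mode intracellular calcium assay: DOI (4 nM) added after 5 min compound pre-incubation at room temperature to dye-loaded HTR2A-CHO cells. Fluorescence followed for 3 min, sampled every second.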

[13] = target: 5-hydroxytryptamine receptor 2A (Homo sapiens) (UniProt P28223); experiment: 5-hydroxytryptamine receptor 2A (HTR2A) small molecule agonists, cell-based qHTS assay (AID 1963587); note: nearly all actives have a fitted effect of over 30% in size
Method in brief: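 Kinetic calcium-flux fluorescence (2 min, 1 sec intervals) after compound addition in agonist mode. HTR2A-CHO cells were cultured 18 h, then dye-loaded 1 h at 37 C.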

[14] = target: Muscarinic acetylcholine receptor M1 (Homo sapiens) (UniProt P11229); experiment: Cholinergic receptor muscarinic 1 (CHRM1) small molecule antagonists, cell-based qHTS assay (AID 1963588); note: nearly all actives have a fitted effect of over 40% in size
Muscarinic acetylcholine receptor M1 (Homo sapiens), sequence (P11229 whole entry, looked up): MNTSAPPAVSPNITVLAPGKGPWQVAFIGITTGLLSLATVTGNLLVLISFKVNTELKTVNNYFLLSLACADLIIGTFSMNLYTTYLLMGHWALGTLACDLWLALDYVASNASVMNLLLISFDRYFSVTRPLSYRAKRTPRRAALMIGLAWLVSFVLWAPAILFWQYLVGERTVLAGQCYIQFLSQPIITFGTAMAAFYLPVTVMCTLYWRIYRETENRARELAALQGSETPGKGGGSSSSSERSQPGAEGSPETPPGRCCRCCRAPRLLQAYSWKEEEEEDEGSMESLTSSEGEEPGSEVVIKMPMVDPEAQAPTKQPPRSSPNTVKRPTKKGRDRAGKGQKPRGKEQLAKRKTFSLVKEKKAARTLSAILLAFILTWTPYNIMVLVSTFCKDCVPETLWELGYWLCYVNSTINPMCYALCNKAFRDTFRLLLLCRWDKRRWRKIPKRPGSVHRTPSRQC
Method in brief: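 CHRM1-CHO calcium-flux assay, antagonist mode. Cells were seeded 18 h, dye-loaded 1 h at 37 C and given compound for 5 min at RT, then acetylcholine was added at 50nM. FDSS fluorescence was read 3 min; 15 concentrations, three runs.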

[15] = target: Muscarinic acetylcholine receptor M1 (Homo sapiens) (UniProt P11229); experiment: Cholinergic receptor muscarinic 1 (CHRM1) small molecule agonists, cell-based qHTS assay (AID 1963589); note: nearly all actives have a fitted effect of over 35% in size
Method in brief: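 Human M1 in stable CHO line; 18 h plating, 1 h dye load 37 C; cpd added (agonist mode); Ca2+ fluorescence kinetic read, 1 s intervals; 15 conc, 3 runs.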

[16] = cAMP Responsive Elements (CRE) small molecule antagonists, cell-based qHTS assay (AID 1963591; active = well fitted inhibition curve with a large enough effect in the signal ratio in the repeat runs, not every such curve was filed as active; the % refers to the signal ratio)
Method in brief: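 Beta-lactamase reporter read by FRET substrate (LiveBLAzer B/G) after 2 h at room temperature. CRE-bla HEK293T cells had received compound plus 0.25 uM (final) NKH477 for 3 h at 37 °C.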

[17] = target: Beta-2 adrenergic receptor (Homo sapiens) (UniProt P07550); experiment: Adrenergic beta2 receptor (ADRB2) small molecule antagonists, cell-based qHTS assay (AID 1963592); note: series mostly up to about 92 µM; nearly all actives have a fitted effect of over 50% in size
Beta-2 adrenergic receptor (Homo sapiens), sequence (P07550 whole entry, looked up): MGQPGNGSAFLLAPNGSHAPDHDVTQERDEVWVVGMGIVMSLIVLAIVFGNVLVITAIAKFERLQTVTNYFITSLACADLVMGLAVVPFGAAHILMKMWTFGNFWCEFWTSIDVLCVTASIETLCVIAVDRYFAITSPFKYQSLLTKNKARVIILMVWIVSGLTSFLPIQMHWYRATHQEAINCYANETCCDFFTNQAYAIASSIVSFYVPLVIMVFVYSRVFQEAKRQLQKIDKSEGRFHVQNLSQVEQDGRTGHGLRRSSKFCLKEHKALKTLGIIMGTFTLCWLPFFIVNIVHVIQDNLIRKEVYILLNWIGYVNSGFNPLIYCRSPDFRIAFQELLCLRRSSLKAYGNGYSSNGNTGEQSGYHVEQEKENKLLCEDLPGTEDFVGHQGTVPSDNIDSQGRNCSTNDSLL
Method in brief: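 Cells (CHO, stable ADRB2 overexpression) incubated 18-20hr at 37C; compounds added from DMSO; agonist mix (1nM isoproterenol, 100uM IBMX, 25uM Ro-20-1724) added; 0.5hr RT; d2-cAMP and anti-cAMP-cryptate added; 1hr RT; 665/615 nm read.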

[18] = target: D(2) dopamine receptor (Homo sapiens) (UniProt P14416); experiment: Dopamine D2 receptor (DRD2) small molecule agonists, cell-based qHTS assay (AID 1963594); note: nearly all actives have a fitted effect of over 35% in size
D(2) dopamine receptor (Homo sapiens), sequence (P14416 whole entry, looked up): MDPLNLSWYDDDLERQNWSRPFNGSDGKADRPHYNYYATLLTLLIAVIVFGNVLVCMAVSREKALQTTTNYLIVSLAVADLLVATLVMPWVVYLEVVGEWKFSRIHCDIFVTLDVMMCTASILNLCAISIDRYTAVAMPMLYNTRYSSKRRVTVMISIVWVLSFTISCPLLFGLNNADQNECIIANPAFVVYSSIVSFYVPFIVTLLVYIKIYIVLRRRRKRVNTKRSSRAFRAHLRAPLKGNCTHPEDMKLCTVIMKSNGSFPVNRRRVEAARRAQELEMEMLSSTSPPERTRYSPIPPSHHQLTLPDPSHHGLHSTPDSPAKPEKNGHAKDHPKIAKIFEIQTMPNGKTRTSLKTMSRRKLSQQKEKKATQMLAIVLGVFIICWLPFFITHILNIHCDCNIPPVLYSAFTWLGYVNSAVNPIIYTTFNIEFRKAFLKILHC
Method in brief: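 cAMP accumulation in DRD2-HEK293 cells measured by HTRF after 1 h detection; compounds added 10 min before NKH477 (200nM […]) forskolin-analogue stimulation, 30 min at room temperature, with Ro20-1724 present at 0.1 mM final.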

[19] = target: D(2) dopamine receptor (Homo sapiens) (UniProt P14416); experiment: Dopamine D2 receptor (DRD2) small molecule antagonists, cell-based qHTS assay (AID 1963595; active = well fitted inhibition curve with a large enough effect in the signal ratio in the repeat runs, with a control signal flat; the % refers to the signal ratio)
Method in brief: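 Stable D2 receptor HEK293 line, 24 h after seeding. Compound preincubated 10 min, then quinpirole (12 nM) with forskolin analogue NKH477 (200 nM), 30 min, room temperature. Detection by time-resolved FRET of cAMP.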

[20] = cAMP Responsive Elements (CRE) small molecule agonists, cell-based qHTS assay (AID 1963590)
Method in brief: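 HEK 293T CRE-bla, 2,000 cells/well, 18 h preincubation 37 C/5% CO2; cpds (DMSO) pinned, 3 h; LiveBLAzer B/G FRET substrate, 2 h RT.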

Measured: Potency

O=C(CCBr)N1CCN(C(=O)CCBr)CC1
inactive: [1] | [2] | [3] | [4] | [5] | [6] | [7] | [8] | [9] | [10] | [11] | [12] | [13] | [14] | [15] | [16] | [17] | [18] | [19]

CC1CCc2cc(F)cc3c(=O)c(C(=O)O)cn1c23 (stereo not given)
inactive: [1] | [2] | [3] | [4] | [5] | [6] | [7] | [8] | [9] | [10] | [11] | [12] | [13] | [14] | [15] | [16] | [17] | [18] | [19]

COc1ccccc1OCC(O)CN1CCN(CC(=O)Nc2c(C)cccc2C)CC1 (stereo not given)
inactive: [1] | [2] | [3] | [4] | [5] | [6] | [7] | [8] | [9] | [10] | [11] | [12] | [13] | [14] | [15] | [20] | [18] | [19]

CCCCc1ccc2c(n1)[C@@H](c1ccc(OC)cc1C[C@H](C)C(=O)O)[C@H](C(=O)O)[C@H]2c1ccc2c(c1)OCO2
inactive: [1] | [2] | [3] | [4] | [5] | [6] | [7] | [8] | [9] | [10] | [11] | [12] | [13] | [14] | [15] | [17] | [18]

CCCCCOC(=O)CCCC
inactive: [1] | [2] | [3] | [4] | [5] | [6] | [7] | [8] | [9] | [10] | [11] | [12] | [13] | [14] | [15] | [16] | [17] | [18] | [19]

CC(C)(C)N(CCO)CCO
inactive: [1] | [2] | [3] | [4] | [5] | [6] | [7] | [8] | [9] | [10] | [11] | [12] | [13] | [14] | [15] | [16] | [17] | [18] | [19]

CCCCC(=O)OCC(=O)[C@H]1[C@H](C)C[C@H]2[C@@H]3C[C@H](F)C4=CC(=O)C=C[C@]4(C)[C@@]3(F)[C@@H](O)C[C@@]21C
inactive: [1] | [2] | [3] | [4] | [5] | [6] | [7] | [8] | [9] | [10] | [11] | [12] | [13] | [14] | [15] | [16] | [17] | [18] | [19]
